Experimental data from paper PMC4336329 (PLoS ONE, 2015).
The whole screen tested about 310,000 compounds, of which about 2,200 (0.71%) showed an effect of 50% or more. The effect is printed as a negative number. The list comes from a sample in which strong results are over-represented; it also holds similar structures and randomly drawn compounds.

Target: human ether-à-go-go-related gene (hERG) potassium channel (human, UniProt Q12809)
Assay: primary screen, population patch clamp on CHO cells stably expressing hERG; higher = less effect of the substance
Procedure: Briefly, Chinese hamster ovary (CHO) cells stably expressing the hERG channel were dislodged from tissue culture flasks and dispensed into PPC plates. […] During the recording, background leak currents were estimated by a 100 ms step to -80 mV from an initial holding potential of -70 mV and subtracted from the subsequent current measurement. The campaign was conducted in two phases using slight differences in recording protocol. In the first phase, the initial voltage pulse used a 100 ms step to -30 mV from a holding potential of -70 mV, a 2 s conditioning step to +25 mV, and a 2 s test step to -30 mV. During the second phase of the screen, the potential during the conditioning step was raised to +45 mV. In both phases of the campaign, a secondary voltage pulse was applied using the same parameters as the second phase initial pulse. The initial and secondary pulses were applied in the absence of compound, and upon application of 1 μM and 10 μM test concentrations. Small molecule effects on hERG current density were quantified by […].

Chain of human ether-à-go-go-related gene (hERG) potassium channel (Q12809 whole entry, looked up): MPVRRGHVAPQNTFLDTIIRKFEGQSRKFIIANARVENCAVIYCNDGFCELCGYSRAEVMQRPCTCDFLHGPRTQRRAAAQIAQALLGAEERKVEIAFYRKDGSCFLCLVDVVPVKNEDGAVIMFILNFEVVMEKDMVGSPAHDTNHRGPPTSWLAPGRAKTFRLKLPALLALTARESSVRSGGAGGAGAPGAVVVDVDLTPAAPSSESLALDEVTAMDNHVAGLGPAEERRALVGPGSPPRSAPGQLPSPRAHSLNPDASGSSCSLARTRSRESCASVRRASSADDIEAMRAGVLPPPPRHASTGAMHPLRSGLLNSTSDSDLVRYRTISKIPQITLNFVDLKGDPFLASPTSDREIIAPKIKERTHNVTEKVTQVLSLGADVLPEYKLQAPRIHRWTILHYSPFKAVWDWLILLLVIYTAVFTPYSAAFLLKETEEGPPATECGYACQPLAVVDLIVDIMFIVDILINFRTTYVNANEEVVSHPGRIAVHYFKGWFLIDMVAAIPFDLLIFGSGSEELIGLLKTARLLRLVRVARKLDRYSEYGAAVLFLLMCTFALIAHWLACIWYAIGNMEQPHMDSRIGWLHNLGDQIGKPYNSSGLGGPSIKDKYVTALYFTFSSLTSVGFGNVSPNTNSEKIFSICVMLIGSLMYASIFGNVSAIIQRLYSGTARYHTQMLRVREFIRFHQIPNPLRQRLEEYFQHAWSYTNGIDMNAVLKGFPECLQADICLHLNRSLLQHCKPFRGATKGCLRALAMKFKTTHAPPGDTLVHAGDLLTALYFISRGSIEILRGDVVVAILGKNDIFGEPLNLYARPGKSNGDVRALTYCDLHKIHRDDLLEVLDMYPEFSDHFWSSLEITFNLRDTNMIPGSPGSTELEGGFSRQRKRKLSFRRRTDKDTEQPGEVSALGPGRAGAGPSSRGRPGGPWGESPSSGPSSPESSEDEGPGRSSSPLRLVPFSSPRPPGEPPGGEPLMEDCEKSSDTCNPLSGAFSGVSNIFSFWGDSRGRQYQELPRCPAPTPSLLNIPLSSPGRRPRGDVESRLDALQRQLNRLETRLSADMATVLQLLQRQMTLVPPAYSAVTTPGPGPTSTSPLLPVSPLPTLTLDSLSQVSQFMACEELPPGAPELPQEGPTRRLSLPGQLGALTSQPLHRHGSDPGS

SMILES	hERG current change (%, negative = inhibition) at 1uM
Cc1ccsc1C(=O)C1CCCN(Cc2ccccc2O)C1 (centres unmarked)	-3.16%
CCOC(=O)C1(CCOc2ccccc2)CCN(Cc2ccc3nonc3c2)CC1	0.31%
CCNS(=O)(=O)c1ccc(CCC(=O)N2CCN(c3ccccc3)CC2)cc1	3.97%
CCOC(=O)c1ccc(Oc2nc(NC(C)(C)C)nc(N(C)C)n2)cc1	6.02%
CCN(CC)CC(=O)Nc1ccc(Cl)cc1C(=O)c1ccccc1	6.87%
COc1ccc(OCC(=O)N2CCC3(CC2)CC(=O)c2ccccc2O3)cc1	-70.2%
CN(C)CCCNc1ncc(C(F)(F)F)cc1Cl	10.3%
CCOC(=O)c1c(NC(=O)c2ccccc2C(=O)O)sc2c1CCCC2	16.3%
O=S(=O)(NCCc1ccncc1)c1cc(Br)ccc1F	2.96%
COc1cccc(CN2CCN(Cc3cccn3-c3cccnc3)CC2CCO)c1 (centres unmarked)	-62.2%
COc1ccc(CCN(C(=O)c2ccc(F)cc2)C2=CC3CCC(C2)N3C)cc1OC.Cl (centres unmarked)	-22.6%
C=CCn1cc(CN2CCC(C(=O)Nc3cccc(-c4cccc(Cl)c4)c3)CC2)c(C)n1	-30%
O=C(O)CCn1cc(C=C2C(=O)NC(=O)NC2=O)c(-c2cc3ccccc3oc2=O)n1	20.6%
O=C(/C=C/c1cccc(F)c1)N1CCN(c2ncccn2)CC1	12.4%
COc1ccc(N2CCN(CCCNC(=O)C(=O)c3c(C)n(C)c4ccccc34)CC2)cc1	-9.85%
O=S(=O)(NCCN1CCCC1)c1ccc(Br)cc1	3.89%
O=C(c1ccccc1F)N1CCN(c2ccc([N+](=O)[O-])c3cccnc23)CC1	-13.2%
O=C(NCCNc1ccccc1[N+](=O)[O-])c1cc(F)c(F)cc1Cl	-2.68%
Cc1nc2ccc([N+](=O)[O-])cc2c(=O)n1Cc1ccc(F)cc1	-9.51%

SMILES	hERG current change (%, negative = inhibition) at 1uM
O=C1CC2(CCN(C(=O)c3ccc(Cl)cc3)CC2)Oc2ccccc21	-63.7%
O=C(COC(=O)c1c[nH]c2ccccc12)Nc1ccc(F)cc1	-1.51%
Cl.c1ccc(CN2CCN(CCN3CCn4c3nc3ccccc34)CC2)cc1	-62.3%
O=C(Cn1ccc(NC(=O)OCc2ccccc2)nc1=O)NCCCN1CCCC1=O	7.66%
COc1cc(O)c(C(CCN2CCOCC2)c2ccc3c(c2)OCO3)c(OC)c1 (centres unmarked)	-45.7%
Oc1[nH]c2ccccc2c1N=Nc1nc2ccccc2s1	-3.26%
COc1cc(C(CCN2CCCC2)c2c(OC)cc(OC)c3c(-c4ccccc4)cc(=O)oc23)cc(OC)c1OC (centres unmarked)	-10.9%
C=CCc1ccccc1OCC(O)CN1CCN(c2ccccc2F)CC1.Cl (centres unmarked)	-0.42%
COc1cccc(CNC(=O)CCC2CCCN(c3cc(C)nc(N)n3)C2)c1 (centres unmarked)	-18.3%
O=C(Cn1cnc(S(=O)(=O)N2CCCCC2)c1)Nc1ccc(OC(F)(F)F)cc1	11.7%
COCCn1nnnc1C(c1ccc(OC)cc1OC)N1CCN(c2ccccc2)CC1 (centres unmarked)	-54.1%
O=C(Nc1cccc(C(=O)O)c1)/C(=C\c1ccc2c(c1)OCO2)NC(=O)c1ccccc1	3.01%
COCCn1c(SCCN2CCCCC2)nc2ccccc2c1=O	-53.3%
CC1CN(S(=O)(=O)c2ccc(C(=O)NCCCn3ccnc3)cc2)CC(C)O1 (centres unmarked)	11.7%
COc1cc(C(CCN2CCCCC2)c2c(OC)cc(OC)c3c(-c4ccccc4)cc(=O)oc23)cc(OC)c1OC (centres unmarked)	-12%
CC(C)(C)c1ccc(CSc2cnn(C(C)(C)C)c(=O)c2Cl)cc1	15.7%
COC(=O)c1cc2c(=O)n3ccccc3nc2n(Cc2cccnc2)c1=N	-51.5%
C=CCn1c(SCC(=O)N2CCN(c3ccc(F)cc3)CC2)nnc1-c1ccco1	-67%
Fc1ccc(N/N=C/c2ccc(N3CCOCC3)cc2)c(F)c1	9.29%

SMILES	hERG current change (%, negative = inhibition) at 1uM
Cc1cccc2[nH]c3c(N4CCN(C(=O)c5ccco5)CC4)ncnc3c12	-5.77%
O=C(NCC(=O)N1CCCCCC1)c1ccc(OC(F)F)cc1	10.4%
O=C(c1ccc(-c2ccccc2)c(F)c1)C1CCCN(CCCn2cccn2)C1 (centres unmarked)	-38.6%
Cl.c1ccc(CN2CCN(c3nc(NCc4ccco4)c4ccccc4n3)CC2)cc1	-54.5%
Cc1cccc(N(CC(O)CN2CCCC2)S(=O)(=O)c2ccccc2)c1 (centres unmarked)	-35.3%
O=C(CN1CCN(S(=O)(=O)c2ccc(F)cc2)CC1)Nc1ccc2c(c1)OCO2	-8%
O=C(NCCN1CCOCC1)c1ccc(N2CCCC2)c([N+](=O)[O-])c1	-2.75%
C=CCOc1ccccc1CN1CCC(Oc2ccc(C(=O)N3CCCCC3)cc2)CC1	-3.91%
CC(C)=CCCC(C)CN1CCC(n2nccc2NC(=O)c2cccnc2)CC1 (centres unmarked)	-5.79%
O=C(CC1CCCC1)Nc1nnc(C2CC2)s1	11.5%
O=C(CN1CCN(CCC(=O)Nc2ccccc2F)CC1)Nc1ccc(Cl)cc1	-84.3%
CCOc1ccc(C(=O)Nc2ccc(S(=O)(=O)N3C[C@@H]4C[C@@H](C3)c3cccc(=O)n3C4)cc2)cc1	-1.43%
CC(=O)N1CCc2cc(S(=O)(=O)CCC(=O)Nc3cc(C)cc(C)c3)ccc21	8.33%
CC(=O)Nc1ccc(NC(=O)C(C)Sc2n[nH]c(-c3ccc(C)cc3)n2)cc1 (centres unmarked)	8.42%
CC(C)N1C(=O)S/C(=C/c2ccc3c(c2)n(C)c(=O)n3C)C1=O	-5.59%
COc1ccc(CNC(=O)C2CSC(c3ccc(OC)cc3)N2C(C)=O)cc1 (centres unmarked)	5.4%
COc1ccc(CN2CCN(Cc3ccccc3C(F)(F)F)CC2)c(OC)c1.O=C(O)C(=O)O	-39.5%
CCCCNC(=O)N1CCN(c2ccccc2OC)CC1	5.81%
